For one sequence, binding signal results are on record in PMC7862700, “An all-to-all approach to the identification of sequence-specific readers for epigenetic DNA modifications on cytosine”.

Holding throughout (experiment): DAPPL (digital affinity profiling via proximity ligation, sequencing); 10 mM Tris-HCl pH 7.5, 50 mM NaCl, 1 mM DTT, 4% glycerol, room temperature, 30 min; GST-TFs on glutathione beads, 16-mer random dsDNA library, 0.1% formaldehyde crosslink after washing; high values mean tight binding
One experiment deals with T1, FLI1 (Homo sapiens, UniProt Q01543 1-452).
T1 sequence: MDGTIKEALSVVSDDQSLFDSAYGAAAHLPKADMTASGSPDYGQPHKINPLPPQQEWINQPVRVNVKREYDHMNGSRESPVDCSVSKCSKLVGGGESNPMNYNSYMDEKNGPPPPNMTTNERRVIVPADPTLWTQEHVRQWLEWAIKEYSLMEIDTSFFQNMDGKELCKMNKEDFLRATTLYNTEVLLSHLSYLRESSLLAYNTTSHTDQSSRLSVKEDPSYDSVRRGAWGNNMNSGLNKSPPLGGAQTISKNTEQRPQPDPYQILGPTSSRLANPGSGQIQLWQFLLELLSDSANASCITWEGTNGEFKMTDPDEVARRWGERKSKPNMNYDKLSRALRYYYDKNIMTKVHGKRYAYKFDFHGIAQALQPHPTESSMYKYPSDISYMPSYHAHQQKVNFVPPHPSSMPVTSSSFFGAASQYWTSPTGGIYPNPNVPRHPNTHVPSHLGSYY
To be noted: protein: recombinant; tags: N-terminal GST; dsDNA, one strand shown. In a few lines: (§1)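 Sequencing on an Illumina NextSeq500 followed washing, crosslinking with 0.1% formaldehyde, proximity ligation (BsaI/T4 ligase, 1 h, 37 °C) and PCR amplification of pools that had been incubated for 30 min at room temperature with 200 nmole of a random double-stranded 16-mer DNA library in Tris/NaCl/DTT/glycerol buffer. Each pool held DNA-barcoded human transcription factors, expressed in yeast as GST fusions and captured on glutathione beads, plus a tag-only sample. Binding signal is a hexamer's read frequency for a factor divided by its frequency in the tag-only sample.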

The next experiment concerns the target T2, ELK1 (Homo sapiens, UniProt P19419 1-428).
T2 sequence: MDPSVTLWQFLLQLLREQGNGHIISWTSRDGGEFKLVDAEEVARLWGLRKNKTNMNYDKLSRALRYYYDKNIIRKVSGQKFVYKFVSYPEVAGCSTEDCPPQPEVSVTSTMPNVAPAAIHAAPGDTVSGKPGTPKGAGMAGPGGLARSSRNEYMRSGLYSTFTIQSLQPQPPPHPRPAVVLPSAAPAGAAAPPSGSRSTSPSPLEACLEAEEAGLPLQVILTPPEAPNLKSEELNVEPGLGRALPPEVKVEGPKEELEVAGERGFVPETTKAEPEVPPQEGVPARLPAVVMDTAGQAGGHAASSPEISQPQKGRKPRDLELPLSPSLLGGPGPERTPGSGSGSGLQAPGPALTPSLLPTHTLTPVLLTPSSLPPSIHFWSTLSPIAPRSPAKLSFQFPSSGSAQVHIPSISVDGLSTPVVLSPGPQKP
As to conditions: protein: recombinant; tags: N-terminal GST; dsDNA, one strand shown. In a few lines: as §1

The target of another experiment is T3, GABPA (Homo sapiens, UniProt Q06546 1-454).
T3 sequence: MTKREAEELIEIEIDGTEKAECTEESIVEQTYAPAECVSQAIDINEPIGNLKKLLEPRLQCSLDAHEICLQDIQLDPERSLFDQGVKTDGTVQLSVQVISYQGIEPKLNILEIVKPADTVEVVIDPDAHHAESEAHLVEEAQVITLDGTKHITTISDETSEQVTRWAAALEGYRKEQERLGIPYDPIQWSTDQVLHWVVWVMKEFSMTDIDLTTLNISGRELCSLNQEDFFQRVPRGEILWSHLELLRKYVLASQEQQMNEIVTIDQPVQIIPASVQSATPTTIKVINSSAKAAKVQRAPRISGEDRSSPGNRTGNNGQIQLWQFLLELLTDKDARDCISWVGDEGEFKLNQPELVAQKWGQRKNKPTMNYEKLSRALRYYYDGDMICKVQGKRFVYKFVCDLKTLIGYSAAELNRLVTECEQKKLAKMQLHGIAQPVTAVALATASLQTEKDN
As to conditions: protein: recombinant; tags: N-terminal GST; dsDNA, one strand shown. In a few lines:
as §1

For the next experiment, the target named is T4, ERG (Homo sapiens, UniProt P11308 1-479).
T4 sequence: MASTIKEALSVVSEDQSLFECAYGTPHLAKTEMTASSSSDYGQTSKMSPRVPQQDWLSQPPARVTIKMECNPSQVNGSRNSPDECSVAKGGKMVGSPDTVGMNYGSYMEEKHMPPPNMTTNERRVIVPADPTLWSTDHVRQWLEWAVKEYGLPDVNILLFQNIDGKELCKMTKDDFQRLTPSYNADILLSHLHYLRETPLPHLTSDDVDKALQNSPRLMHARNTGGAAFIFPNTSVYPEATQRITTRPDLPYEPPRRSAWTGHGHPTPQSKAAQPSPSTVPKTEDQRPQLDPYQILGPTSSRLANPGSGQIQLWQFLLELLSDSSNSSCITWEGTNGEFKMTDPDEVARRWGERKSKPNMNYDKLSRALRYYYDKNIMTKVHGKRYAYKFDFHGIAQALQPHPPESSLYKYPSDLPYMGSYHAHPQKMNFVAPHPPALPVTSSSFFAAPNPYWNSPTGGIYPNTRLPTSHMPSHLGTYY
To be noted: protein: recombinant; tags: N-terminal GST; dsDNA, one strand shown. In a few lines:
as §1

In another experiment the target is ELF1 (Homo sapiens, UniProt P32519 1-619). To be noted: protein: recombinant; tags: N-terminal GST; dsDNA, one strand shown. The gist of the method: as §1
Another experiment concerns the target T5, EHF (Homo sapiens, UniProt Q9NZC4 1-300).
T5 sequence: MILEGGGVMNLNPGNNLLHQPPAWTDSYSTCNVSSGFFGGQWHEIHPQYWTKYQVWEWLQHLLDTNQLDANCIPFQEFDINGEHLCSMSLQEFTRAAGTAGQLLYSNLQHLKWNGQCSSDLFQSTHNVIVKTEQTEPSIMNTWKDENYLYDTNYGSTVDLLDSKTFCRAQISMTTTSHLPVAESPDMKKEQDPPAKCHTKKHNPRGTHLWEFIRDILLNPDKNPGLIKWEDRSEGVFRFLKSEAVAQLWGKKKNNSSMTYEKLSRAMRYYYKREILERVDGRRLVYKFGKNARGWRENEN
As to conditions: protein: recombinant; tags: N-terminal GST; dsDNA, one strand shown. The gist of the method:
as §1

A further experiment addresses SPI1 (Homo sapiens, UniProt P17947 1-270). As to conditions: protein: recombinant; tags: N-terminal GST; dsDNA, one strand shown. In a few lines: as §1
Another experiment deals with SPIB (Homo sapiens, UniProt Q01892 1-262). To be noted: protein: recombinant; tags: N-terminal GST; dsDNA, one strand shown. In a few lines:
as §1

The next experiment addresses T6, ELK3 (Homo sapiens, UniProt P41970 1-407).
T6 sequence: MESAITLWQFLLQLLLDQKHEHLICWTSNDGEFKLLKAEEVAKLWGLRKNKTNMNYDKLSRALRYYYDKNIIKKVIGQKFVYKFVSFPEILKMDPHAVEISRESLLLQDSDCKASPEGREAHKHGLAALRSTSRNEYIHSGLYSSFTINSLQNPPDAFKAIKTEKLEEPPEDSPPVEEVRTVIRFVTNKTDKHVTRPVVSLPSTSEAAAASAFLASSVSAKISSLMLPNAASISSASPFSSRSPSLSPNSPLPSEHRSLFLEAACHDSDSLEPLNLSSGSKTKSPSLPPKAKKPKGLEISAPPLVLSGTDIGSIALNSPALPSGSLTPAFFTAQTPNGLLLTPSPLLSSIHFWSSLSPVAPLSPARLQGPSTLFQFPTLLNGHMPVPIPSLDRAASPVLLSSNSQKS
As to conditions: protein: recombinant; tags: N-terminal GST; dsDNA, one strand shown. In a few lines: as §1

The target of the next experiment is T7, FEV (Homo sapiens, UniProt Q99581 1-238).
T7 sequence: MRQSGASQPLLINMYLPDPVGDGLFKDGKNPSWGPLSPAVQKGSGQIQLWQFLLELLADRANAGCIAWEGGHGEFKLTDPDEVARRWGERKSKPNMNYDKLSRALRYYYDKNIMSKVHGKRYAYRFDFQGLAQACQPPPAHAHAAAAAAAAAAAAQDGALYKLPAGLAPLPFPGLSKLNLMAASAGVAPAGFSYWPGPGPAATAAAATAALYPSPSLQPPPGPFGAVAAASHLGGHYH
To be noted: protein: recombinant; tags: N-terminal GST; dsDNA, one strand shown. In a few lines:
as §1

For a further experiment, the target named is ETV5 (Homo sapiens, UniProt P41161 1-510). To be noted: protein: recombinant; tags: N-terminal GST; dsDNA, one strand shown. The gist of the method:
as §1

A further experiment has as its target HSF1 (Homo sapiens, UniProt Q00613 1-529). To be noted: protein: recombinant; tags: N-terminal GST; chain copies: 3; dsDNA, one strand shown. The gist of the method: as §1
The target in the next experiment is T8, SPIC (Homo sapiens, UniProt Q8N5J4 1-248).
T8 sequence: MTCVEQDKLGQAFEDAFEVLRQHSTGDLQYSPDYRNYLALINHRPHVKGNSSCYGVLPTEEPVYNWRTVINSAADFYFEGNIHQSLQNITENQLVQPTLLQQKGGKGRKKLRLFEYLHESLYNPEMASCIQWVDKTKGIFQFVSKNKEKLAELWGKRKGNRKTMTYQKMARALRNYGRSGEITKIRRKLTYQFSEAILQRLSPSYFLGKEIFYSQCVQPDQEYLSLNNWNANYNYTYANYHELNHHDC
As to conditions: protein: recombinant; tags: N-terminal GST; dsDNA, one strand shown. In a few lines:
as §1

For the next experiment, the target named is ELF4 (Homo sapiens, UniProt Q99607 1-663). To be noted: protein: recombinant; tags: N-terminal GST; dsDNA, one strand shown. In a few lines: as §1
The target in the next experiment is T9, ELK4 (Homo sapiens, UniProt P28324-2 1-405).
T9 sequence: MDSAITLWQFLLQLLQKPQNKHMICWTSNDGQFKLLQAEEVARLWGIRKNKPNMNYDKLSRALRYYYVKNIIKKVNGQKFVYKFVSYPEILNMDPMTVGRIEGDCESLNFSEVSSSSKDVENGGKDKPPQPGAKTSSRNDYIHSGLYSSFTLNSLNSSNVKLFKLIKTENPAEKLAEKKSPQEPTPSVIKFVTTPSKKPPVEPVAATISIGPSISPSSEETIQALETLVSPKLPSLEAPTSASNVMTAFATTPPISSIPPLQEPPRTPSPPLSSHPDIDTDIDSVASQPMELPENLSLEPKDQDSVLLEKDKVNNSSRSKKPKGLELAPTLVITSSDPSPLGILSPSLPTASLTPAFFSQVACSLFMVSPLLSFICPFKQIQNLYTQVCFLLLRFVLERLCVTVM
As to conditions: protein: recombinant; tags: N-terminal GST; dsDNA, one strand shown. In a few lines: as §1

The next experiment deals with T10, ETV2 (Homo sapiens, UniProt O00321 1-342).
T10 sequence: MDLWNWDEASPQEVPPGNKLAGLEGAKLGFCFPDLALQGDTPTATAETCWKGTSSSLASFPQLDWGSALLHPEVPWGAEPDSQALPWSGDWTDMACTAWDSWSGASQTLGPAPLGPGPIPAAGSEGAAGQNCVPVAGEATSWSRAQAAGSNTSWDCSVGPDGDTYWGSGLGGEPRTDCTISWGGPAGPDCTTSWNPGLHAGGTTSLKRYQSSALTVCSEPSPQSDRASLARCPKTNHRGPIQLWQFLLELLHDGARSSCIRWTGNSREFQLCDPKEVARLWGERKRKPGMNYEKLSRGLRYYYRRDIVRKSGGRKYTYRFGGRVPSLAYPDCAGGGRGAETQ
To be noted: protein: recombinant; tags: N-terminal GST; dsDNA, one strand shown. The gist of the method: as §1

The target in a further experiment is CRX (Homo sapiens, UniProt O43186 1-299). To be noted: protein: recombinant; tags: N-terminal GST; dsDNA, one strand shown. The gist of the method: as §1
In a further experiment the target is ETV1 (Homo sapiens, UniProt P50549 1-477). To be noted: protein: recombinant; tags: N-terminal GST; dsDNA, one strand shown. The gist of the method: as §1
Sequence of ETV1 (P50549 whole entry): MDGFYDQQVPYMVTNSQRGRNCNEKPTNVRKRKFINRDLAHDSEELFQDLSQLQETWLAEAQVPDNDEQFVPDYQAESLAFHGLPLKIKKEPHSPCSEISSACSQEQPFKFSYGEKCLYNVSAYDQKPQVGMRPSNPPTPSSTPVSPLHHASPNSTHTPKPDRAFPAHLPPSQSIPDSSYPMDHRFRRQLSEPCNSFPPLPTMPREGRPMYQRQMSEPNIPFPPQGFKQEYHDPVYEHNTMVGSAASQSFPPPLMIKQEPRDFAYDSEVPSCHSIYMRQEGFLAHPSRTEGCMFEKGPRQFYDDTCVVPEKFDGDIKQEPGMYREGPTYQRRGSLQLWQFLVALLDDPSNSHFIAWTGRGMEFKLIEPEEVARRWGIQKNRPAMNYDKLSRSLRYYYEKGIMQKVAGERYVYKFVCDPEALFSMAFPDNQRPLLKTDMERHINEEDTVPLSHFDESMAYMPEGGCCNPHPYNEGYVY

Sequence of ELF4 (Q99607 whole entry): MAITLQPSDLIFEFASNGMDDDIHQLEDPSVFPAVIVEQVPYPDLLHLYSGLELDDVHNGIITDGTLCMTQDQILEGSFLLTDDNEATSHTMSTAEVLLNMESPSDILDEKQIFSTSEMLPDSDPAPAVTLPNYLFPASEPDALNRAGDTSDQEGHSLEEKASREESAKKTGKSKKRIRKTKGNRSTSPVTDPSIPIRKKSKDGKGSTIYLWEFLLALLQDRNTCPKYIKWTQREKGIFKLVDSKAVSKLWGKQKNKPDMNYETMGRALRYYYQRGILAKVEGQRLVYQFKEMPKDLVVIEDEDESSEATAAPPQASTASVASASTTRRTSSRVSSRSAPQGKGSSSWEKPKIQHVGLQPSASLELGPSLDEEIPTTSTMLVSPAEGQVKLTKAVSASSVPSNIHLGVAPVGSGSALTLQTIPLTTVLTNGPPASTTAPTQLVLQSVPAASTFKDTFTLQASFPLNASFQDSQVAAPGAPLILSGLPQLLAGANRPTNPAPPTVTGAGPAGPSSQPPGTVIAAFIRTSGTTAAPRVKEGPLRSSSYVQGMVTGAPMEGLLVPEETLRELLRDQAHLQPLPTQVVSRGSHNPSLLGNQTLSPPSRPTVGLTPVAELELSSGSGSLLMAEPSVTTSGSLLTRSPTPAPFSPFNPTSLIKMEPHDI
Sequence of CRX (O43186 whole entry): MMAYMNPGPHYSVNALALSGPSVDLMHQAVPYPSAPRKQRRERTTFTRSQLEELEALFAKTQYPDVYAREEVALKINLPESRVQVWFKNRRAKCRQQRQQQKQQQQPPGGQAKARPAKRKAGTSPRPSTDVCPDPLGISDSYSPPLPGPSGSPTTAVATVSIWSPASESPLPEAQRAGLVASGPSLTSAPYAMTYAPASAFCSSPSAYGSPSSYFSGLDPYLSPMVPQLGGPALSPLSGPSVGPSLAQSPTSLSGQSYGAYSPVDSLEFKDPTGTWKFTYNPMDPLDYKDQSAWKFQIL
Sequence of HSF1 (Q00613 whole entry): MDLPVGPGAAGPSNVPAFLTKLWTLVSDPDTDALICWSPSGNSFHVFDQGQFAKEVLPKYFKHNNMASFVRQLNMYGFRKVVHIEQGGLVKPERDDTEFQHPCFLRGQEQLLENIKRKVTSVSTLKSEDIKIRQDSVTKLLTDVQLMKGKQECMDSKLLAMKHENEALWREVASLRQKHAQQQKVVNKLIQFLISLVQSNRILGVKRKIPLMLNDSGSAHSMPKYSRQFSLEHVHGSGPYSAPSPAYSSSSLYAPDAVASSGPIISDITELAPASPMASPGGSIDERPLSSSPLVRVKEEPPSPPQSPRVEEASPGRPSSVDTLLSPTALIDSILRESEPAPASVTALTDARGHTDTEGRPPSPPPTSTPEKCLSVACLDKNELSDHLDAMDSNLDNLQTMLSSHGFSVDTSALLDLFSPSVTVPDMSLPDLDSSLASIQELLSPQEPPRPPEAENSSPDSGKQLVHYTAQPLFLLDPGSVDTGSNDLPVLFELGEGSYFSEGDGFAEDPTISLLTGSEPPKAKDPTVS
Sequence of ETV5 (P41161 whole entry): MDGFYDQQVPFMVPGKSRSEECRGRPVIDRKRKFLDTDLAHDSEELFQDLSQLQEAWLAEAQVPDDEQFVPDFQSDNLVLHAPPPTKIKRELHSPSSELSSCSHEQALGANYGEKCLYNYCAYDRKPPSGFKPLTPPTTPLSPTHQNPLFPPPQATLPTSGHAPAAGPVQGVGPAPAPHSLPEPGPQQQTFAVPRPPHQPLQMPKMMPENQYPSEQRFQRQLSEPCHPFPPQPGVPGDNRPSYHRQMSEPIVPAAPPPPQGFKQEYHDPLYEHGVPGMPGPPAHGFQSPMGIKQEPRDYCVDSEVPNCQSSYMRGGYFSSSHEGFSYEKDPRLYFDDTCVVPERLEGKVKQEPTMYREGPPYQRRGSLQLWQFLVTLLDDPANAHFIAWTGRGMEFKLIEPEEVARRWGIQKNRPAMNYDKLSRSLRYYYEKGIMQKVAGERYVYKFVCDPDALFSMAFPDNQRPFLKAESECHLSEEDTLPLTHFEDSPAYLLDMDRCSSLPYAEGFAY
Sequence of ELF1 (P32519 whole entry): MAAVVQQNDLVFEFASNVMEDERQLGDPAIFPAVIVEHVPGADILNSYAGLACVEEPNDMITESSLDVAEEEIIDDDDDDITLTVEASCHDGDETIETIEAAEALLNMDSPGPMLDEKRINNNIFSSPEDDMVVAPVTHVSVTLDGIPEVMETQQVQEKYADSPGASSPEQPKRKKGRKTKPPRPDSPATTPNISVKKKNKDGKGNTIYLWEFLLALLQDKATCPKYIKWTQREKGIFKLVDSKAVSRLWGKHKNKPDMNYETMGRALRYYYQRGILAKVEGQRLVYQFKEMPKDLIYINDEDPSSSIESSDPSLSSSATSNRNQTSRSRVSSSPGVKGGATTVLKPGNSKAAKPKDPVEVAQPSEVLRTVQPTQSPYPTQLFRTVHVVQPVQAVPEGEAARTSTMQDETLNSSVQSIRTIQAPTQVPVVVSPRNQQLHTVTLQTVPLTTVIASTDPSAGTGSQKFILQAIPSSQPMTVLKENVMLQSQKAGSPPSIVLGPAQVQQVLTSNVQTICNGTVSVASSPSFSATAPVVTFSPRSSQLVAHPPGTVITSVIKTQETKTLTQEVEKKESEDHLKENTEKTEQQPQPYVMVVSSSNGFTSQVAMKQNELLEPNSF
Sequence of SPIB (Q01892 whole entry): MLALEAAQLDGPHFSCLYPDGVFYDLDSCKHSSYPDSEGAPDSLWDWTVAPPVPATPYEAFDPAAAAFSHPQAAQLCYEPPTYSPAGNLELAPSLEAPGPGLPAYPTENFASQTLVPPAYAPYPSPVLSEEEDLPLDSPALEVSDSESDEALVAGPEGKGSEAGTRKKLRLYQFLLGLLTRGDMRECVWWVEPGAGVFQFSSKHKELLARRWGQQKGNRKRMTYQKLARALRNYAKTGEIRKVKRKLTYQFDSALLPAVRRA

Consider GATGAA, for which the binding signal with FLI1 was 1.23 fold enrichment (6-mer frequency, TF over GST control); in the experiment with ELK1, 1.26 fold enrichment (6-mer frequency, TF over GST control); with GABPA, 1.2 fold enrichment (6-mer frequency, TF over GST control); with ERG, 1.17 fold enrichment (6-mer frequency, TF over GST control); in the experiment with ELF1, 1.18 fold enrichment (6-mer frequency, TF over GST control); with EHF it was 1.15 fold enrichment (6-mer frequency, TF over GST control). The binding signal in the experiment with SPI1 was 1.1 fold enrichment (6-mer frequency, TF over GST control); with SPIB it was 1.24 fold enrichment (6-mer frequency, TF over GST control); with ELK3, 1.11 fold enrichment (6-mer frequency, TF over GST control); with FEV, 1.13 fold enrichment (6-mer frequency, TF over GST control); with ETV5, 1.13 fold enrichment (6-mer frequency, TF over GST control); in the experiment with HSF1, 1.21 fold enrichment (6-mer frequency, TF over GST control). In addition, the binding signal with SPIC was 1.11 fold enrichment (6-mer frequency, TF over GST control); with ELF4 it was 1.2 fold enrichment (6-mer frequency, TF over GST control); with ELK4 it was 1.21 fold enrichment (6-mer frequency, TF over GST control); with ETV2, 1.13 fold enrichment (6-mer frequency, TF over GST control); with CRX it was 1.22 fold enrichment (6-mer frequency, TF over GST control); with ETV1, 1.27 fold enrichment (6-mer frequency, TF over GST control).
